Experimental findings from PubChem BioAssay (NCATS) are described below.

Records with an inconclusive call do not appear. Values without a mark were called inactive. Activity calls are given as the source filed them. The call rests on the fitted dose curve; in most records, active means well fitted activation curve with a large enough effect; inconclusive means small, poorly fitted or top-dose-only effect; inactive means flat fitted curve, though single readings scatter.
Potency means the concentration at half of the fitted maximal effect.

The assay can be described thus: Validation screen for small molecules that induce DNA re-replication in SW480 colon adenocarcinoma cells (AID 504364). On activity (re-replication induction): 0% is about no effect. The conditions noted are these: DNA re-replication phenotype (high-content imaging); series mostly up to 46.1 µM; activity (re-replication induction): at the top concentration. An excerpt: H Molecular Libraries Probe Production Network [MLPCN]
NIH Chemical Genomics Center [NCGC]
Assay Provider: Melvin DePamphilis, NICHD, NIH
Eukaryotic cells normally restrict genome duplication to once per cell division. When this process is aberrant, DNA re-replication occurs when cells reinitiate DNA replication before the first round of replication is complete. DNA re-replication induces the DNA damage response, arrests cell proliferation, and triggers apoptosis. The cell cycle components cyclin A, Cdt-1, Cdc6 and geminin are critical regulators of this process and their misregulation results in DNA re-replication in normal and cancer cells. To identify compounds that induce re-replication in normal cells, an image-based assay was used to measure DNA content of nuclei, as detected by the fluorescent DNA binding dye, Hoechst. Cell nuclei were imaged by a fluorescence scanning plate imager and compounds that induce DNA re-replication were identified by the increase of nuclei with elevated fluorescence intensity.#
For screening, 250 cells in 5 uL/well were dispensed into black clear 1536-well plates (Aurora) using a solenoid-based dispenser. Following transfer of 23 nL compound or DMSO vehicle by a pin tool, the plates were incubated 48 hr at 37 C and 5% CO2. After addition of 1 uL/well Hoescht stain, the plates were incubated 40 min at 37 C, 5% CO2 and total intensity of fluorescent objects (nuclei) were enumerated by an Acumen Explorer Ex3 (TTP LabTech) fluorescence scanning plate imager (405 nm excitation, 500-530 nm emission).
Keywords: NIH Roadmap, MLPCN, MLI, MLSMR, qHTS, NCGC, DNA replication, cancer
In the case of `CCC(=O)N1CCN(C(=O)c2ccccc2)CC1`, the “activity (re-replication induction)” value was -6.13%. `CCCCCCCCCCCCCCC[C@H](O)[C@H](N)CO`: the “activity (re-replication induction)” value was -10.5%. `O=c1cc(-c2ccccc2)[nH]c2nc(Cl)ccc12`: the Potency was 1840 nM (active). Consider `CCn1c(=O)[nH]c2cc(Cl)c(Cl)cc21`, for which the “activity (re-replication induction)” value is 0.0044%. Regarding `CCCCOc1cc(CC2CNC(=O)N2)ccc1OC` (stereo not given), the “activity (re-replication induction)” value was -18%. On the same count and under the same terms, then `CCCc1c(-c2ccc(O)cc2)nn(-c2ccc(O)cc2)c1-c1ccc(O)cc1`, with -4.18%; and `N[C@@H](Cc1ccc(O)c(I)c1)C(=O)O`, with -15.4%. With `CC(=O)C(C)=O`, the “activity (re-replication induction)” value was 0.337%. On to `CC(=O)NNC(=O)N1Cc2ccccc2Oc2ccc(Cl)cc21`, for which the “activity (re-replication induction)” value was -9.68%. The same measure, in the same setting: then `CC(N)=NCCCC[C@@H](N)C(=O)O`, with -0.668%; and `NC1CONC1=O` (stereo not given), with -0.738%; and `OC1(c2ccc(Cl)cc2)CCN(Cc2c[nH]c3ccccc23)CC1`, with 12.3%. Same read-out and setting: with `N[C@@H](Cc1c[nH]c2ccccc12)C(=O)O` the figure was 0.325%; with `CC#CCOC(=O)c1c(C)nc2sc3c(c2c1N)CCC(O)C3` (stereo not given), -5.75%. Still for that read-out and setting: then `COc1ccc(-c2ccc(N)[n+](CCCC(=O)O)n2)cc1`, with -9.95%; and `O=c1onc2n1-c1cc(Br)ccc1OC2`, with 5.69%.

In the case of `N[C@H](C(=O)O)c1cc(O)cc(O)c1`, the “activity (re-replication induction)” value was 0.404%. Consider `CCCCCCCCCCC/C=C\C(C)(C)/C=C\CCCC(=O)O`, for which the “activity (re-replication induction)” value was -1.77%.

`COc1ccc2c(c1)c(CC(=O)O)c(C)n2Cc1ccc(Cl)cc1`: the “activity (re-replication induction)” value is -13.5%. For `C/C(=C\c1ccc(C(=O)O)cc1)c1ccc2c(c1)C(C)(C)CCC2(C)C`, the “activity (re-replication induction)” value was -2.52%.

Consider `NC/C=C\C(=O)O`, for which the “activity (re-replication induction)” value was -1.52%. On the same count and under the same terms, with `COc1cc(C(O)CO)ccc1O` (stereo not given) the figure was -9.71%; with `O=C(O)C1=CCCNC1`, -7.54%; with `COc1ccccc1N1CCN(CCCCN2C(=O)c3ccccc3C2=O)CC1`, -0.751%. The same measure, in the same setting: with `C#CC(N)CCC(=O)O` (stereo not given) the figure was 1.33%; with `O=C(O)C1CCNCC1`, -0.956%.

For `CC(=O)[C@H]1CCC2C3CC=C4C[C@@H](OS(=O)(=O)O)CC[C@]4(C)C3CC[C@@]21C` (stereo not given in full), the “activity (re-replication induction)” value is 3.52%. With `C=CCn1c(=O)c2c(nc(-c3ccc(S(=O)(=O)O)cc3)n2C)n(C)c1=O`, the “activity (re-replication induction)” value was 16.3%. The same measure, in the same setting: with `NC(=O)CC[C@H](N)C(=O)O` the figure was -2.57%; with `CCCC[C@@]1(C2CCCC2)Cc2cc(OCC(=O)O)c(Cl)c(Cl)c2C1=O`, -11.1%; with `O=C1Nc2ccc(I)cc2/C1=C/c1cc(Br)c(O)c(Br)c1`, -0.682%. Same read-out and setting: with `COc1cc(N)c(Cl)cc1C(=O)OCCN1CCCCC1` the figure was -7.69%; with `COC(=O)C(N)Cc1ccc(Cl)cc1` (stereo not given), -13.1%. For the molecule `c1ccc2c(c1)CC(N1CCN(c3cccc4c3OCCO4)CC1)C2`, the “activity (re-replication induction)” value is -0.0429%. As to `O=C1NC(=O)c2cc(Nc3ccccc3)c(Nc3ccccc3)cc21`, the “activity (re-replication induction)” value was -0.269%. Consider `O=C(O)c1cc(=O)cc(C(=O)O)[nH]1`, for which the “activity (re-replication induction)” value is -14.1%. Turning to `CC(N)(C(=O)O)c1ccc(C(=O)O)cc1` (stereo not given), the “activity (re-replication induction)” value was 1.94%.

Turning to `CC(=O)N[C@@H](Cc1c[nH]c2ccccc12)C(=O)OCc1cc(C(F)(F)F)cc(C(F)(F)F)c1`, the “activity (re-replication induction)” value is -0.426%.

For `C=C1C(=O)O[C@@H]2[C@H]3O[C@]3(C)CCC=C(C)CC[C@@H]12`, the “activity (re-replication induction)” value is -2.88%. On the same count and under the same terms, then `CC(C)NCC(O)COc1ccc(CC(N)=O)cc1` (stereo not given), with -3.37%.
